According to PubChem BioAssay (NCATS):
Inconclusive results are not listed. Unless noted, calls follow the shape of the dose curve; as a rule, active = well fitted curve in either direction with a large enough effect (not every such curve was filed as active); inconclusive = small, poorly fitted or top-dose-only effect, or another doubt; inactive = flat fitted curve, though single readings scatter.

Columns and labels:
[1] = AP1 Signaling Pathway (AID 357); details: ME-180 AP-1-bla reporter, EGF-induced, beta-lactamase ratio, 5 h; at 17.2 µM (top of the series) unless noted;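 also: ME-180 reporter cells stimulated with EGF at its EC50 level; % is scaled to controls: 0 for no effect and ±100 for the full control effect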
Outline: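 Read-out was the 460nm/530nm emission ratio (excitation 405nm) after CCF4 loading for 2.5 hours at room temperature. Cells carried an AP-1-driven beta-lactamase reporter, were stimulated with EC50 EGF plus compound for 5 hours, and AC50 values came from titrations.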

[2] = NFAT Signaling Pathway (AID 444); details: Jurkat NFAT-bla M1, carbachol, beta-lactamase ratio, 5 h; at 17.2 µM (top of the series) unless noted;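 also: carbachol stimulus at about its EC50 of 1 µM final; % is scaled to controls: 0 for no effect and ±100 for the full control effect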
Outline: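 Jurkat cells carrying an NFAT-driven β-lactamase reporter and co-transfected muscarinic M1 receptor were treated with compound plus carbachol (1 uM final, an EC50 level) for 5 h at 37 °C. CCF4 loading followed for 1 h at RT; 460/530 nm ratio gave %activity.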

[3] = Stat Signaling Pathway (AID 446); details: ME-180 (cervical carcinoma) SIE beta-lactamase reporter, IL-6 stimulated, 5 h; at 17.2 µM (top of the series) unless noted;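 also: ME-180 cervical cancer cells given 40 pM IL-6 alongside compound; SIE-controlled beta-lactamase reporter measured as 460/530 nm FRET emission ratio; % is scaled to controls: 0 for no effect and ±100 for the full control effect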
Outline: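 Normalization used AC90 stimulation (300 pM IL-6) and AC90 inhibition (125 nM pan-JAK inhibitor at 40 pM IL-6). The underlying signal is SIE-driven beta-lactamase in ME-180 cells after 5 h IL-6 exposure with compound.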

[4] = biological target: Glucocorticoid receptor (Homo sapiens) (UniProt P04150); test: GR-GFP Redistribution (AID 450;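 active = compounds whose dose series gives a full or clear partial fitted curve of increased nuclear translocation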; also: potency is read from the fitted curve at half-maximal effect)
Sequence of Glucocorticoid receptor (Homo sapiens) (P04150 whole entry, looked up): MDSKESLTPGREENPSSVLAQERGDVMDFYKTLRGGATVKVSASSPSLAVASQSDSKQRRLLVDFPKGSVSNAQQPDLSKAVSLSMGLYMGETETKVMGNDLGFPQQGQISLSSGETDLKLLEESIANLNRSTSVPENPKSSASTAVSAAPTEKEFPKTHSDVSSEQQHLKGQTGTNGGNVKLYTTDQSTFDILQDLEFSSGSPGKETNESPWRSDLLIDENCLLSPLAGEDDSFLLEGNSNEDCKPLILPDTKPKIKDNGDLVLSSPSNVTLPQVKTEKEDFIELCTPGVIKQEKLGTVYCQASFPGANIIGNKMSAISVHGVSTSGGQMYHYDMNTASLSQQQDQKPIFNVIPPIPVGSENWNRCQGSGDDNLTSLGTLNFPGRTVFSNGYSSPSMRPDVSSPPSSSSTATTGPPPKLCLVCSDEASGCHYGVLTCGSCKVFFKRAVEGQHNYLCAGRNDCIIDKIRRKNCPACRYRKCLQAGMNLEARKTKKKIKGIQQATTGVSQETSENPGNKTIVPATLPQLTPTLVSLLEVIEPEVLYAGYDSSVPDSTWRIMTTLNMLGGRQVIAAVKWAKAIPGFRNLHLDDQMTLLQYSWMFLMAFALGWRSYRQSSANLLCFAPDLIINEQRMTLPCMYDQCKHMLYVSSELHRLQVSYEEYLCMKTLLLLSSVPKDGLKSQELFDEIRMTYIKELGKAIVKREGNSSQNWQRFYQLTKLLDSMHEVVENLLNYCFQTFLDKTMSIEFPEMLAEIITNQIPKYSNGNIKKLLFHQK

CC12CN3CC(C)(CN(C1)C3c1ccc(Cl)cc1Cl)C2O (centres undefined)
inactive: activity change, negative = inhibition [1] 3.94% | activity change, negative = inhibition [2] -12% | activity, negative = inhibition [3] 3.23% | Potency [4] > 20.6 µM

COc1ccc(C2C(C#N)=C(N)Oc3cc(C)n(CCN4CCOCC4)c(=O)c32)cc1OC (centres undefined)
inactive: activity change, negative = inhibition [1] 0.457% | activity change, negative = inhibition [2] 24.9% | activity, negative = inhibition [3] 6.24% | Potency [4] > 20.6 µM

O=C(O)C1CSC(CCc2ccccc2)N1 (centres undefined)
inactive: activity change, negative = inhibition [1] 19.9% | activity change, negative = inhibition [2] -1.74% | activity, negative = inhibition [3] 27% | Potency [4] > 20.6 µM

Nc1nnc(CC2=CCCCC2)s1
inactive: activity change, negative = inhibition [1] 1.59% | activity change, negative = inhibition [2] -3.51% | activity, negative = inhibition [3] 3.57% | Potency [4] > 20.6 µM

CCOC(=O)C1CSc2[nH]c(=O)sc2C1c1ccccc1 (centres undefined)
inactive: activity change, negative = inhibition [1] 0.248% | activity change, negative = inhibition [2] -1.24% | activity, negative = inhibition [3] -1.01% | Potency [4] > 20.6 µM

COc1cc(S(=O)(=O)N2CCN(C)CC2)c(OC)cc1Br
inactive: activity change, negative = inhibition [1] 9.1% | activity change, negative = inhibition [2] -13.8% | activity, negative = inhibition [3] 3.25% | Potency [4] > 20.6 µM

CCOC(=O)c1c(C(F)(F)C(F)(F)C(F)(F)C(F)(F)F)n[nH]c1C
inactive: activity change, negative = inhibition [1] 4.08% | activity change, negative = inhibition [2] -9.51% | activity, negative = inhibition [3] -8.59% | Potency [4] > 20.6 µM

COc1ccc(/C(O)=C2\C(=O)C(=O)N(Cc3ccco3)C2c2cc(OC)ccc2OC)cc1 (centres undefined)
inactive: activity change, negative = inhibition [1] 8.52% | activity change, negative = inhibition [2] -18% | activity, negative = inhibition [3] -17.9% | Potency [4] > 20.6 µM

C[C@@H]1C[C@H](Nc2ccccc2)c2ccccc2N1C(=O)c1cccnc1
inactive: activity change, negative = inhibition [1] 5.62% | activity change, negative = inhibition [2] -3.58% | activity, negative = inhibition [3] -2.73% | Potency [4] > 20.6 µM

Cn1c(=O)c2c(nc(NCC(O)CO)n2CCc2ccccc2)n(C)c1=O (centres undefined)
inactive: activity change, negative = inhibition [1] 8.87% | activity change, negative = inhibition [2] -3.8% | activity, negative = inhibition [3] 1.91% | Potency [4] > 20.6 µM

Cc1cc(=O)oc(C)c1C(=O)N1CCN(C)CC1
inactive: activity change, negative = inhibition [1] 5.91% | activity change, negative = inhibition [2] 17.3% | activity, negative = inhibition [3] 5.89% | Potency [4] > 20.6 µM

COc1ccc(OC)c(C(O)c2coc3ccc(O)c(CN4CCOCC4)c23)c1 (centres undefined)
inactive: activity change, negative = inhibition [1] 0.618% | activity change, negative = inhibition [2] -10.4% | activity, negative = inhibition [3] -5.12% | Potency [4] > 20.6 µM

CC(=O)OCC(=O)[C@H]1CC[C@H]2[C@@H]3CC=C4C[C@@H](O)CC[C@]4(C)[C@H]3CC[C@]12C
inactive: activity change, negative = inhibition [1] 12.9% | activity change, negative = inhibition [2] 4.8% | activity, negative = inhibition [3] -2.21% | Potency [4] > 20.6 µM

CC(C)(C)C1=Nn2c(nnc2C2CCCCC2)SC1
inactive: activity change, negative = inhibition [1] -2.23% | activity change, negative = inhibition [2] -6.37% | activity, negative = inhibition [3] 22.7% | Potency [4] > 20.6 µM

NC(=O)C(c1ccccc1)C1CCCC1 (centres undefined)
inactive: activity change, negative = inhibition [1] -5.55% | activity change, negative = inhibition [2] 1.68% | activity, negative = inhibition [3] 15.2% | Potency [4] > 20.6 µM

Cc1ccc(C(=O)C2=C(O)C(=O)N(CCN3CCOCC3)C2c2ccccn2)o1 (centres undefined)
inactive: activity change, negative = inhibition [1] -1.65% | activity change, negative = inhibition [2] 8.69% | activity, negative = inhibition [3] 5.67% | Potency [4] > 20.6 µM

O=C1CCC(=O)N1CN(C(=O)c1ccco1)c1ccc(Cl)c(Cl)c1
inactive: activity change, negative = inhibition [1] -6.31% | activity change, negative = inhibition [2] -5.89% | activity, negative = inhibition [3] 11.1% | Potency [4] > 20.6 µM

CCOc1ccc2nc(NC(NC(C)=O)(C(=O)OC)C(F)(F)F)sc2c1 (centres undefined)
inactive: activity change, negative = inhibition [1] 5.71% | activity change, negative = inhibition [2] 0.18% | activity, negative = inhibition [3] -4.87% | Potency [4] > 20.6 µM

CC(=O)Nc1ccc(S(=O)(=O)Nc2nc3n(n2)C(c2ccccc2)CC(=O)N3)cc1 (centres undefined)
inactive: activity change, negative = inhibition [1] 4.99% | activity change, negative = inhibition [2] 2.5% | activity, negative = inhibition [3] 1.09% | Potency [4] > 20.6 µM

COc1ccc(CC(=O)OCN2C(=O)c3ccccc3C2=O)cc1
inactive: activity change, negative = inhibition [1] 11.9% | activity change, negative = inhibition [2] -7.12% | activity, negative = inhibition [3] -0.768% | Potency [4] > 20.6 µM

Cc1nnc(N2CCCCC2)c2ccccc12
inactive: activity change, negative = inhibition [1] -1.88% | activity change, negative = inhibition [2] 13.3% | activity, negative = inhibition [3] -8.53% | Potency [4] > 20.6 µM

CCCCNc1nc2c(c(=O)n(C)c(=O)n2C)n1Cc1cccc(OC)c1
inactive: activity change, negative = inhibition [1] -11.7% | activity change, negative = inhibition [2] 2.13% | activity, negative = inhibition [3] -17% | Potency [4] > 20.6 µM

CCCCCCn1c(C(C)O)nc2ccccc21 (centres undefined)
inactive: activity change, negative = inhibition [1] 0.304% | activity change, negative = inhibition [2] 5.62% | activity, negative = inhibition [3] -3.73% | Potency [4] > 20.6 µM

Nc1ccc2oc3ncccc3c(=O)c2c1
inactive: activity change, negative = inhibition [1] 7.58% | activity change, negative = inhibition [2] 10.7% | activity, negative = inhibition [3] -3.84% | Potency [4] > 20.6 µM

CCOC(=O)CSC1=C(C#N)C(c2ccc(OC)cc2)C2=C(CC(C)(C)CC2=O)N1 (centres undefined)
inactive: activity change, negative = inhibition [1] -15.4% | activity change, negative = inhibition [2] 7.5% | activity, negative = inhibition [3] -4.41% | Potency [4] > 20.6 µM

Cc1cccc(C)c1NC(=O)CSCC(=O)c1ccc(O)c(O)c1
inactive: activity change, negative = inhibition [1] -12.4% | activity change, negative = inhibition [2] 22.8% | activity, negative = inhibition [3] -19.4% | Potency [4] > 20.6 µM
